Here are results for 13 sequences from article PMC5700166.

Where a chain is given by its changes, count along the chain named.

Common to all, as to experiment: protein-binding microarray (PBM); PBM: ~300 nM protein, 6 mM HEPES pH 7.8, 80 mM KCl, 0.5 mM EDTA, 0.5 mM EGTA, 6% glycerol, 35 ng/ul poly-dIdC, 1% milk, 1 h, room temperature; Ap Aiptasia and Nv Nematostella (sea anemones) / Co Capsaspora / Aq Amphimedon (sponge) / Dm Drosophila / Hu human; RHD is the Rel homology domain; high values mean tight binding
What all share (conditions): dsDNA, one strand shown

For assay [1], the target named is T1, GST-Ap-NF-kB RHD (Exaiptasia pallida (Aiptasia), UniProt A0A913YAJ5 2-422).
T1 sequence: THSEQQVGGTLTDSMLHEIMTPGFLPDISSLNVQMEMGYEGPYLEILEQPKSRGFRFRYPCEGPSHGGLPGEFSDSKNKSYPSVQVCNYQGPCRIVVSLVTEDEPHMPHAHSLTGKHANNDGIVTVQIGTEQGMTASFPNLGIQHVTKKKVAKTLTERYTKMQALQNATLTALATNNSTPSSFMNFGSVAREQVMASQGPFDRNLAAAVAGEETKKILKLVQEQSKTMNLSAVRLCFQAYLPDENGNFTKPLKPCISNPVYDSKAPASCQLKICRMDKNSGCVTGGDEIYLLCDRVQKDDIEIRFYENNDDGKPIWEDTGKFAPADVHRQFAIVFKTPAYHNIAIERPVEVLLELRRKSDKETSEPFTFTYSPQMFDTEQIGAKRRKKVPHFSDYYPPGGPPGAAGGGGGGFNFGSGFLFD

Assay [2] deals with T2, GST-Nv-NF-kB (Cys allele) (Nematostella vectensis, UniProt E5G601 2-411).
T2 sequence: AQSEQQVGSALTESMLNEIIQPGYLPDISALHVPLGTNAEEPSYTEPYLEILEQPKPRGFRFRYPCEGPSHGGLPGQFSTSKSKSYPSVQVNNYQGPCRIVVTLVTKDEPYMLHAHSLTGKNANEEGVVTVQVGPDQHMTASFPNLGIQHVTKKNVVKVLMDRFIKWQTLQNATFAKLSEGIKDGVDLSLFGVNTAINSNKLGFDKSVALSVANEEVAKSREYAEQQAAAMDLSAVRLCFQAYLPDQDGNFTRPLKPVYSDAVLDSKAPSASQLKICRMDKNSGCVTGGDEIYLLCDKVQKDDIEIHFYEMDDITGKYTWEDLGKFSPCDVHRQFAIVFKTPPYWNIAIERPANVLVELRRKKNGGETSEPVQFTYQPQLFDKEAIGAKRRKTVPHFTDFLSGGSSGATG

For assay [3], the target named is T3, GST-Nv-NF-kB (Ser allele) (Nematostella vectensis, UniProt A7UNT2 2-411).
T3 sequence: T2 sequence with Q21R, C66S, S207N, E215Q, V217A, E225K, A268E, D399E

Assay [4] has as its target T4, GST-Co-NF-kB (Capsaspora owczarzaki, UniProt F1ARL5 200-546).
T4 sequence: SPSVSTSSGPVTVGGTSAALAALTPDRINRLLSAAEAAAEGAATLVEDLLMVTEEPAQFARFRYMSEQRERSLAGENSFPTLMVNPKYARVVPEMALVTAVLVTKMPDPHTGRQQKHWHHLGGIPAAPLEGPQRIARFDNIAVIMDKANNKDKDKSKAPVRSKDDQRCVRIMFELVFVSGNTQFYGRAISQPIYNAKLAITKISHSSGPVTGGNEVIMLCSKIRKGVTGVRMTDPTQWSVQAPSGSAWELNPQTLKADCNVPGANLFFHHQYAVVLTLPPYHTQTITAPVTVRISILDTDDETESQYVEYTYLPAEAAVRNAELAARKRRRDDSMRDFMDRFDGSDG

In assay [5] the target is T5, GST-Dm-Relish (Drosophila melanogaster, UniProt Q94527 99-473).
T5 sequence: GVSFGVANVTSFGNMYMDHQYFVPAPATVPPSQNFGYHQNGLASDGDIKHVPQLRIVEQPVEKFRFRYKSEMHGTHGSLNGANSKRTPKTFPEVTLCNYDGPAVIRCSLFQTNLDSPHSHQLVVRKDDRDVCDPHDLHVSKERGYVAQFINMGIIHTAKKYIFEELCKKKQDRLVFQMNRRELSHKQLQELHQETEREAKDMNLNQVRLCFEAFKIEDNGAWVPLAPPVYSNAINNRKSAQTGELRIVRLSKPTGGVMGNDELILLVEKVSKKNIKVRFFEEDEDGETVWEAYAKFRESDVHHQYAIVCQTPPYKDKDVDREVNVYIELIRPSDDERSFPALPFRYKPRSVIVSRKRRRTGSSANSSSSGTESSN

The target of assay [6] is T6, GST-Aq-NF-kB (Amphimedon queenslandica, UniProt A9Y5G7 2-389).
T6 sequence: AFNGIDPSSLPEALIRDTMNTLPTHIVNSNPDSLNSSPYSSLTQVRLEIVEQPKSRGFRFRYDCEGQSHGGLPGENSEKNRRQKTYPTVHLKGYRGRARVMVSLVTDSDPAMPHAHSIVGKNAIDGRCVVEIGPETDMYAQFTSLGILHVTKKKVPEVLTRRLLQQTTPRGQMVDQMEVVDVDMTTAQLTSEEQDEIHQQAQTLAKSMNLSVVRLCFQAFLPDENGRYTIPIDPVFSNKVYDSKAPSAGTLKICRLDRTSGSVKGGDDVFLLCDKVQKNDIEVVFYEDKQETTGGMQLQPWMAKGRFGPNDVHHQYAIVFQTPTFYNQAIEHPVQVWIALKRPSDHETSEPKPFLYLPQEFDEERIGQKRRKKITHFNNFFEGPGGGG

With “CCGATTAACATCAAATATTTCCCTGATGTTAATCGGGTCTTGATTCGCTTGACGCTGCTG”, the binding signal came out at 3.87 z-score in assay [1]; 6.57 z-score in assay [2]; 6.99 z-score in assay [3]; 5.89 z-score in assay [4]; 4.25 z-score in assay [5]; 6.66 z-score in assay [6].

Take “CCGATTAACATCACGGGGGGGAATGATGTTAATCGGGTCTTGATTCGCTTGACGCTGCTG”: the binding signal in assay [1] came out at 6.98 z-score; in assay [2] it was 5.54 z-score; in assay [3] it was 6.1 z-score; in assay [4], 9.46 z-score; in assay [5] it was 5.39 z-score; in assay [6] it was 5.91 z-score.

In the case of “CCGATTAACATCACCCATTCCCCTGATGTTAATCGGGTCTTGATTCGCTTGACGCTGCTG”, the binding signal in assay [1] was found to be 6.25 z-score; in assay [2], 5.53 z-score; in assay [3], 7.1 z-score; in assay [4], 5.33 z-score; in assay [5], 2.33 z-score; in assay [6], 4.22 z-score.

Regarding “CCGATTAACATCAAAGCATTCCCTGATGTTAATCGGGTCTTGATTCGCTTGACGCTGCTG”, the binding signal in assay [1] came to 2.32 z-score; in assay [2], 3.04 z-score; in assay [4] it was 2.52 z-score; in assay [6], 3.35 z-score.

Consider “CCGATTAACATCAGGGGTAGGTTTGATGTTAATCGGGTCTTGATTCGCTTGACGCTGCTG”, for which the binding signal in assay [1] was found to be 2.16 z-score; in assay [2] it was 1.65 z-score; in assay [4], 3.22 z-score; in assay [6], 2.1 z-score.

As to “CCGATTAACATCAACCCCCCCCATGATGTTAATCGGGTCTTGATTCGCTTGACGCTGCTG”, the binding signal in assay [1] came out at 5.53 z-score; in assay [2], 4.32 z-score; in assay [3], 3.55 z-score; in assay [4], 4.94 z-score; in assay [5], 5.75 z-score; in assay [6] it was 4.01 z-score.

Consider “CCGATTAACATCAACCTTTCCCCTGATGTTAATCGGGTCTTGATTCGCTTGACGCTGCTG”, for which the binding signal came to 5.33 z-score in assay [1]; 6.21 z-score in assay [2]; 7.66 z-score in assay [3]; 6.19 z-score in assay [4]; 1.62 z-score in assay [5]; 4.44 z-score in assay [6].

“CCGATTAACATCACACCCCCCCGTGATGTTAATCGGGTCTTGATTCGCTTGACGCTGCTG”: the binding signal in assay [1] worked out at 4.06 z-score; in assay [2], 3.09 z-score; in assay [3] it was 3.09 z-score; in assay [4], 4.58 z-score; in assay [5], 4.46 z-score; in assay [6] it was 3.38 z-score.

“CCGATTAACATCAAATTCTCCCCTGATGTTAATCGGGTCTTGATTCGCTTGACGCTGCTG”: the binding signal was found to be 5.65 z-score in assay [1]; 6.62 z-score in assay [2]; 7.76 z-score in assay [3]; 8.72 z-score in assay [4]; 2.37 z-score in assay [5]; 5.21 z-score in assay [6].

As to “CCGATTAACATCAGGTAATTACCTGATGTTAATCGGGTCTTGATTCGCTTGACGCTGCTG”, the binding signal in assay [1] came out at 2.06 z-score; in assay [2], 4.18 z-score; in assay [3], 5.28 z-score; in assay [5], 5.43 z-score; in assay [6], 5.11 z-score.

Consider “CCGATTAACATCATGGTGGGAAATGATGTTAATCGGGTCTTGATTCGCTTGACGCTGCTG”, for which the binding signal was 1.25 z-score in assay [1], 2.69 z-score in assay [2], 2.94 z-score in assay [4] and 1.9 z-score in assay [6].

For “CCGATTAACATCACGCCCCCCCCTGATGTTAATCGGGTCTTGATTCGCTTGACGCTGCTG”, the binding signal was 5.3 z-score in assay [1]; 4.2 z-score in assay [2]; 4.8 z-score in assay [3]; 3.87 z-score in assay [4]; 4.72 z-score in assay [5]; 4.89 z-score in assay [6].

For the sequence “CCGATTAACATCACCGTTTTCCCTGATGTTAATCGGGTCTTGATTCGCTTGACGCTGCTG”, the binding signal was 3.62 z-score in assay [1]; 4.51 z-score in assay [2]; 6.61 z-score in assay [3]; 4.03 z-score in assay [4]; 2.19 z-score in assay [5]; 3.24 z-score in assay [6].
